# Reference: the supplement of paper PMC9262897, “Low-cost anti-mycobacterial drug discovery using engineered E. coli” (Nature Communications, 2022)
# Where a name gives a salt, the structure may show the parent alone. ± gives the standard deviation of the averaged measurements.
# System: E. coli TESEC Mtb Alr
# Test: growth (OD600 after 10 h); higher = more growth (less inhibition)
# Conditions: arabinose 10000 nM; compound 0.1 mM; raw OD600 reference: median of DMSO wells 0.264, cell-free background 0.041
# Experimental: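 TESEC Mtb Alr E. coli, or the Alr+ wild-type control, in 384-well plates with Prestwick library compounds at 0.1 mM and 1% DMSO, across arabinose induction levels of 1E3 to 1E7 nM. Growth is read as OD600 after 10 h at 37 °C in triplicate biological replicates.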
row,Structure (SMILES),growth
1,CN(C)CC/C=C1/c2ccccc2COc2ccc(CC(=O)O)cc21 [Olopatadine hydrochloride],0.276 ± 0.0029
2,C[C@]12CCC(=O)C=C1C=C[C@@H]1[C@@H]2CC[C@@]2(C)[C@H]1CC[C@@]21CCC(=O)O1 [Canrenone],0.097 ± 0.0013
3,CCC(C)n1ncn(-c2ccc(N3CCN(c4ccc(OCC5COC(Cn6cncn6)(c6ccc(Cl)cc6Cl)O5)cc4)CC3)cc2)c1=O (stereo unspecified) [Itraconazole],0.258 ± 0.0035
4,CCCOc1ccc(C(=O)OCCN(CC)CC)cc1N [Proparacaine hydrochloride],0.268 ± 0.013
5,COc1ccc([C@@H]2Sc3ccccc3N(CCN(C)C)C(=O)[C@@H]2OC(C)=O)cc1 [Diltiazem hydrochloride],0.274 ± 0.014
6,CCc1cccc2c3c([nH]c12)C(CC)(CC(=O)O)OCC3 (stereo unspecified) [Etodolac],0.264 ± 0.01
7,N=C(N)NC(=O)c1nc(Cl)c(N)nc1N [Amiloride hydrochloride dihydrate],0.257 ± 0.003
8,N=C(N)c1ccc(OCCCCCOc2ccc(C(=N)N)cc2)cc1 [Pentamidine isethionate],0.0536 ± 0.0012
9,COc1ccccc1O [Guaiacol],0.2742 ± 0.0019
10,CN(C)CCOC1=Cc2ccccc2Sc2ccc(Cl)cc21 [Zotepine],0.177 ± 0.0016
11,CC(=O)N[C@@H](CS)C(=O)O [Acetylcysteine],0.2731 ± 0.0017

# Same assay, conditions: arabinose 100000 nM; compound 0.1 mM; raw OD600 reference: median of DMSO wells 0.201, cell-free background 0.041
row,Structure (SMILES),growth
1,Cc1onc(-c2c(F)cccc2Cl)c1C(=O)N[C@@H]1C(=O)N2[C@@H]1SC(C)(C)[C@@H]2C(=O)O [Flucloxacillin sodium],0.186 ± 0.022
2,CN(C/C=C/c1ccccc1)Cc1cccc2ccccc12 [Naftifine hydrochloride],0.045 ± 0.0005
3,COc1ccccc1Oc1c(NS(=O)(=O)c2ccc(C(C)(C)C)cc2)nc(-c2ncccn2)nc1OCCO [Bosentan],0.276 ± 0.011
4,O=C(O)CCC(=O)Nc1ccc(S(=O)(=O)Nc2nccs2)cc1 [Succinylsulfathiazole],0.21 ± 0.018
5,NC(=O)OCC(O)COc1ccc(Cl)cc1 (stereo unspecified) [Chlorphensin carbamate],0.245 ± 0.022
6,C(=C\c1ccccc1)/CN1CCN(C(c2ccccc2)c2ccccc2)CC1 [Cinnarizine],0.18 ± 0.011
7,Cc1ccccc1OCC(O)CO (stereo unspecified) [Mephenesin],0.209 ± 0.016
8,O=C(O)CN(CCN(CC(=O)O)CC(=O)O)CCN(CC(=O)O)CC(=O)O [Pentetic acid],0.04467 ± 5.8e-05
9,CC(=O)OCC(=O)[C@@]1(OC(C)=O)[C@@H](C)C[C@H]2[C@@H]3C[C@H](F)C4=CC(=O)C=C[C@]4(C)[C@@]3(F)[C@@H](O)C[C@@]21C [Diflorasone Diacetate],0.194 ± 0.014
10,O=C1C(CC[S+]([O-])c2ccccc2)C(=O)N(c2ccccc2)N1c1ccccc1 (stereo unspecified) [Sulfinpyrazone],0.17 ± 0.01
11,O=C(CCNNC(=O)c1ccncc1)NCc1ccccc1 [Nialamide],0.193 ± 0.018
12,C[N+]1(C)CCC(=C(c2ccccc2)c2ccccc2)CC1 [Diphemanil methylsulfate],0.197 ± 0.013
13,Cc1ccc(C)c(OCCCC(C)(C)C(=O)O)c1 [Gemfibrozil],0.163 ± 0.0097
14,O=C1CCc2cc(OCCCCc3nnnn3C3CCCCC3)ccc2N1 [Cilostazol],0.125 ± 0.0036
15,COc1cc(C(=O)NCc2ccc(OCCN(C)C)cc2)cc(OC)c1OC [Trimethobenzamide hydrochloride],0.201 ± 0.017
16,Cc1nnc(SCC2=C(C(=O)O)N3C(=O)[C@@H](NC(=O)Cn4cnnn4)[C@H]3SC2)s1 [Cefazolin sodium salt],0.229 ± 0.0084
17,N#Cc1ccc(C(c2ccc(C#N)cc2)n2cncn2)cc1 [Letrozole],0.243 ± 0.028
18,CCOc1nc2cccc(C(=O)O)c2n1Cc1ccc(-c2ccccc2-c2nnn[nH]2)cc1 [Candesartan],0.212 ± 0.023
19,CC(CNC1CCCCC1)OC(=O)c1ccccc1 (stereo unspecified) [Hexylcaine hydrochloride],0.191 ± 0.0085
20,C#C[C@]1(O)CC[C@H]2[C@@H]3CCC4=Cc5oncc5C[C@]4(C)[C@H]3CC[C@@]21C [Danazol],0.152 ± 0.012

row,Structure (SMILES),growth
1,CC1CC(OC(=O)c2ccccc2O)CC(C)(C)C1 (stereo unspecified) [Homosalate],0.199 ± 0.03
2,CCOc1ccc2c(c1)C(C)=CC(C)(C)N2 [Ethoxyquin],0.192 ± 0.017
3,CN(C)CCN(Cc1ccc(Cl)cc1)c1ccccn1 [Chloropyramine hydrochloride],0.201 ± 0.0069
4,COc1ccc([C@@H]2CC(=O)c3c(O)cc(O[C@@H]4O[C@H](CO[C@@H]5O[C@@H](C)[C@H](O)[C@@H](O)[C@H]5O)[C@@H](O)[C@H](O)[C@H]4O)cc3O2)cc1O [Hesperidin],0.205 ± 0.0089
5,CO[C@H]1C[C@H](O[C@H]2[C@H](C)[C@@H](O[C@@H]3O[C@H](C)C[C@H](N(C)C)[C@H]3OC(C)=O)[C@@H](C)C[C@@]3(CO3)C(=O)[C@H](C)[C@@H](OC(C)=O)[C@@H](C)[C@@H](C)OC(=O)[C@@H]2C)O[C@@H](C)[C@@H]1OC(C)=O [Troleandomycin],0.0702 ± 0.0019
6,CCCCCN(CCCCC)C(=O)C(CCC(=O)O)NC(=O)c1ccc(Cl)c(Cl)c1 (stereo unspecified) [Lorglumide sodium salt],0.158 ± 0.0084
7,CC(Oc1ccccc1)C(=O)N[C@@H]1C(=O)N2[C@@H]1SC(C)(C)[C@@H]2C(=O)O (stereo partly specified) [Phenethicillin potassium salt],0.223 ± 0.018
8,C#C[C@]1(O)CC[C@H]2[C@@H]3CCC4=CC(=O)CC[C@@H]4[C@H]3CC[C@@]21C [Norethindrone],0.179 ± 0.012
9,CC[C@H](C)[C@H](N)C1=N[C@H](C(=O)N[C@@H](CC(C)C)C(=O)N[C@H](CCC(=O)O)C(=O)N[C@H](C(=O)N[C@H]2CCCCNC(=O)[C@H](CC(N)=O)NC(=O)[C@@H](CC(=O)O)NC(=O)[C@H](Cc3cnc[nH]3)NC(=O)[C@@H](Cc3ccccc3)NC(=O)[C@H]([C@@H](C)CC)NC(=O)[C@@H](CCCN)NC2=O)[C@@H](C)CC)CS1 [Bacitracin],0.387 ± 0.0099
10,CN(C)CC/C=C1/c2ccccc2COc2ccc(CC(=O)O)cc21 [Olopatadine hydrochloride],0.179 ± 0.014
11,C[C@]12CCC(=O)C=C1C=C[C@@H]1[C@@H]2CC[C@@]2(C)[C@H]1CC[C@@]21CCC(=O)O1 [Canrenone],0.131 ± 0.0077
12,CCC(C)n1ncn(-c2ccc(N3CCN(c4ccc(OCC5COC(Cn6cncn6)(c6ccc(Cl)cc6Cl)O5)cc4)CC3)cc2)c1=O (stereo unspecified) [Itraconazole],0.251 ± 0.012
13,CCCOc1ccc(C(=O)OCCN(CC)CC)cc1N [Proparacaine hydrochloride],0.196 ± 0.0096
14,COc1ccc([C@@H]2Sc3ccccc3N(CCN(C)C)C(=O)[C@@H]2OC(C)=O)cc1 [Diltiazem hydrochloride],0.175 ± 0.0049
15,CCc1cccc2c3c([nH]c12)C(CC)(CC(=O)O)OCC3 (stereo unspecified) [Etodolac],0.162 ± 0.0052
16,N=C(N)NC(=O)c1nc(Cl)c(N)nc1N [Amiloride hydrochloride dihydrate],0.255 ± 0.016
17,N=C(N)c1ccc(OCCCCCOc2ccc(C(=N)N)cc2)cc1 [Pentamidine isethionate],0.0903 ± 0.001
18,COc1ccccc1O [Guaiacol],0.192 ± 0.012
19,CN(C)CCOC1=Cc2ccccc2Sc2ccc(Cl)cc21 [Zotepine],0.215 ± 0.0073
20,CC(=O)N[C@@H](CS)C(=O)O [Acetylcysteine],0.203 ± 0.019
